Source: PubChem BioAssay
Results filed as inconclusive are left out. Activity calls are given as the source filed them.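 How the source made its calls, unless noted: active means viability at or below 10% of carrier control in both of two separate runs; inconclusive means viability at or below 10% in only one of the two runs; inactive means the rest.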

How the values were obtained:
[1] = reducers of endogenous Her2 protein level, primary screen, SKBR3 breast tumor cells, AlphaScreen, ATP viability (AID 461;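 active means Her2 level under about 52% in both replicate screens, with viability over 70% of control, limit read from the data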;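 on Her2 level: lower value means less Her2 protein in the cells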;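 on viability: percent of carrier control wells set as 100% viability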); details: 18-24 h, measured here: SKBR3 viability, ATP luminescence, at 10 µM
[2] = molecular target: Receptor tyrosine-protein kinase erbB-2 (Homo sapiens) (UniProt P04626); experiment: as above; details: 18-24 h, at 10 µM, stronger effect = lower value
Receptor tyrosine-protein kinase erbB-2 (Homo sapiens), sequence (P04626 whole entry, looked up): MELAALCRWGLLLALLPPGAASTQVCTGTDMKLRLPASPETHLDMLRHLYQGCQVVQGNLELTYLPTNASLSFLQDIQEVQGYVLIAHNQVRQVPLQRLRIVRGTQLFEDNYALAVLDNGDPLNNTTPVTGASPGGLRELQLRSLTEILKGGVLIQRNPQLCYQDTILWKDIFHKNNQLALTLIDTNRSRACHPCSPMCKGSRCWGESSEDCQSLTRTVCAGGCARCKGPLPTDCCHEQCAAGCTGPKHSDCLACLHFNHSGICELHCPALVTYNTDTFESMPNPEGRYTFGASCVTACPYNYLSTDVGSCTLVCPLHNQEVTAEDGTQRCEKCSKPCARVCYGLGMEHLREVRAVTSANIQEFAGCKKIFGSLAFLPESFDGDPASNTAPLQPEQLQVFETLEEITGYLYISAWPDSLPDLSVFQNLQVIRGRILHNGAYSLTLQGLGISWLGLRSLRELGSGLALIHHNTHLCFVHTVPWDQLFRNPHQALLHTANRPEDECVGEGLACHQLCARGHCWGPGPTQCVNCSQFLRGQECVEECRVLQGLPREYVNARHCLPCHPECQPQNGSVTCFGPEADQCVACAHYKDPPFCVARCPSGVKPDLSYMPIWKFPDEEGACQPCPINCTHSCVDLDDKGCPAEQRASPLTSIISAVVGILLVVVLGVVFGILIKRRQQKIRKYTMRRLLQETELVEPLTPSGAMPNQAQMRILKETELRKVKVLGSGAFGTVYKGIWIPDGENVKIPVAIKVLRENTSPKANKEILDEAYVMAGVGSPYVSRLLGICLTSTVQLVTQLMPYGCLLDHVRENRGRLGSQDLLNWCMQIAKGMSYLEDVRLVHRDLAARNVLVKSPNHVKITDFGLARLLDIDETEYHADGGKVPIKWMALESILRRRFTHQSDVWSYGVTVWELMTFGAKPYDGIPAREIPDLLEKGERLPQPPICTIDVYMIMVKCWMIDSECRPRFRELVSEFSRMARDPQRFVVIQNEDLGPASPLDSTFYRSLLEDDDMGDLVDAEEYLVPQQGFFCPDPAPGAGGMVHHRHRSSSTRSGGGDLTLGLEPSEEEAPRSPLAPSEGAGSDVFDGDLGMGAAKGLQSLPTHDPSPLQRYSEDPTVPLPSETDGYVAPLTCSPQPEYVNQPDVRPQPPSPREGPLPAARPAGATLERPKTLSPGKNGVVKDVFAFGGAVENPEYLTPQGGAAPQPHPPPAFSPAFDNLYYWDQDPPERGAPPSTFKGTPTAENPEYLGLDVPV

[3] = SK-BR-3 cell growth inhibitors, pilot screen, 24 h, human (AID 572); details: SK-BR-3 viability, CellTiter-Glo luminescence, at 10 µM, stronger effect = lower value;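 further: compound exposure lasted between 18 and 24 h rather than exactly 24 h; 100% = carrier-treated control wells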
[4] = HUVEC growth inhibition – cell-based, human, primary screen (AID 575;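 active means viability at or below 30% in both replicate assays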;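 further: 100% = median of untreated cell wells with 0.1% DMSO on each plate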); details: HUVEC proliferation, CellTiter-Glo luminescence, 72 h; at 10 µM; stronger effect = lower value
[5] = growth inhibitors of H69AR lung tumor, primary screen, human, duplicate replicates (AID 580;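 active means viability at or under a set limit in both replicates, limit being median viability minus 3 SD, cut at about 48% in these data, passing the limit was not always enough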;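 further: 100% = mean luminescence of untreated wells and 0% = no signal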); details: H69AR lung tumor cells viability, ATP luminescence, 72 h; at 10 µM; stronger effect = lower value
[6] = reversal of MRP1-mediated doxorubicin resistance, pilot screen, H69AR cells, doxorubicin co-treatment (AID 601;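 active means viability loss from added drug above about 55%, and viability with drug at most 40%, in both replicates, limit read from the data, passing the limit was not always enough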); details: CellTiter-Glo, 72 h, at 10 µM; for differential viability (reversal): stronger effect = higher value
[7] = 384-well plate pilot, post-Golgi transport modulator project, inhibition of yeast transport mutant growth (AID 636; in the data active means inhibition above about 31%); details: absorbance 615 nm, about 18 h, stronger effect = higher value
[8] = growth suppression of yeast trafficking mutant, preliminary HTS, modulators of trafficking downstream of Golgi apparatus project, 1536-format plate, OD 615 nm (AID 637; in the data active means inhibition above about 30%); details: yeast transport mutant growth, absorbance 615 nm, 18 h; stronger effect = higher value
[9] = OD615 S. cerevisiae growth inhibition, permissive medium, pilot counter-assay, permissive growth control for S. cerevisiae lifespan shortening project (AID 705;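 active means growth inhibition above 25% in both replicates, a cutoff set 3 SD above the mean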); details: OD615, 24 h, at 10 µM, stronger effect = higher value
[10] = Restrictive medium S. cerevisiae growth inhibition, OD615, pilot screen of yeast lifespan reduction project, restrictive growth control (AID 706;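 active means growth inhibition above a set limit, 3 SD over mean compound inhibition, in both replicates, cut at about 43% in these data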;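 further: modified DeaD lifespan yeast strain shifted to restrictive glucose medium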); details: OD615, 48 h, at 10 µM, stronger effect = higher value
[11] = viability gain of MRP-1-high H69AR cells under doxorubicin, pilot screen, MRP-1 activator project, CellTiter-Glo, duplicate (AID 807;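 active means viability increase at or above a cutoff of the median across tested compounds plus 3 SD, cut at about 8.5% in these data, passing the limit was not always enough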;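 further: compound pretreatment 18-22 h then 72 h combined with doxorubicin; 0% = doxorubicin alone and 100% = vehicle without doxorubicin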); details: H69AR viability with doxorubicin, CellTiter-Glo luminescence; at 10 µM; stronger effect = higher value
[12] = growth suppression of beta-catenin knockout HCT116, pilot screen, human colon tumor cells (AID 823;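 active means cell viability at or below a set limit in both duplicate runs, the limit being the all-compound median minus 4 SD, cut at about 23% in these data, passing the limit was not always enough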;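 further: 0% = wells killed by 20 µM Hyamine and 100% = untreated DMSO cell wells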); details: CellTiter-Glo, 60 h, at 10 µM, stronger effect = lower value
[13] = growth suppression of PTEN-deleted HCT116, pilot screen, cell-based, HCT116 clonal line, CellTiter-Glo (AID 824;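 active means viability at or below 27.92% in each of two runs, the all-compound median minus 4 SD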;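 further: 0% = 20 µM Hyamine control and 100% = vehicle cell control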); details: 60 h, at 10 µM, stronger effect = lower value
[14] = inhibitors of the yeast RAM network, pilot screen, dse1pr::URA3 reporter, 5-FOA selection (AID 869;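 active means inhibition over a set limit, the all-compound mean plus 3 SD, in both replicate runs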;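 further: 0% = DMSO wells with no growth and 100% = 10 µM 1-NA-PP1 with full growth; RAM network block rescues cells from 5-FOA so hits raise OD615 growth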); details: S. cerevisiae dse1pr::URA3 5-FOA growth, OD615, 2 d; at 10 µM; stronger effect = higher value; strain carries analog-sensitive mutant Cbk1 kinase
[15] = RAM signaling pathway blockade in yeast – S. cerevisiae, Pdr1DBD-CYC8 efflux-inhibited sensitized strain, primary screen (AID 1298;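 active means RAM network inhibition above 8.4% in each of two replicates, 3 SD over the compound average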;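 further: 0% = DMSO untreated cells without growth and 100% = 10 µM 1-NA-PP1 full growth; higher means more yeast growth rescued from 5-FOA killing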); details: S. cerevisiae cbk1-as DSE1-URA3 strain, 5-FOA growth OD615, 2 d; at 50 µM; stronger effect = higher value
[16] = H69AR cells + 2 uM doxorubicin, measured here: viability with 2 uM doxorubicin, stronger effect = lower value
[17] = H69AR cells, compound alone cytotoxicity

CCCN(CCC)C(=O)c1c(C)[nH]c(C(=O)OCC)c1C
81.4%: viability [6, 17]
93.8%: viability [6, 16]
inactive: Her2 level [2] 110% | viability [3] 98% | viability [4] 106% | viability [5] 81.4% | differential viability (reversal) ([6]; H69AR cells + 2 uM doxorubicin) -12.4% | inhibition [7] -0.38% | inhibition [8] -2.33% | growth inhibition [9] 4.14% | growth inhibition [10] -3.27% | viability increase [11] -3.62% | viability [12] 92.9% | viability [13] 86.7% | inhibition [14] 2.12% | RAM network inhibition [15] 1.44%
98%: viability [1]

COc1cc(C(O)c2nc3ccccc3n2C)cc(OC)c1OC (stereo not given)
103%: viability [6, 17]
93.2%: viability [6, 16]
91.5%: viability [1]
inactive: Her2 level [2] 100% | viability [3] 91.5% | viability [4] 99.8% | viability [5] 103% | differential viability (reversal) ([6]; H69AR cells + 2 uM doxorubicin) 9.33% | inhibition [7] 1.95% | inhibition [8] -7.33% | growth inhibition [9] -7.22% | growth inhibition [10] -9.59% | viability increase [11] -0.62% | viability [12] 94.1% | viability [13] 93.3% | inhibition [14] 1.35% | RAM network inhibition [15] 0.78%

c1ccc(C2(Cn3ccc4ccccc43)OCCO2)cc1
inactive: Her2 level [2] 104% | viability [3] 89% | viability [4] 93.7% | viability [5] 94.9% | differential viability (reversal) ([6]; H69AR cells + 2 uM doxorubicin) 7.87% | inhibition [7] -0.78% | inhibition [8] 3.44% | growth inhibition [9] -4.05% | growth inhibition [10] -10.5% | viability increase [11] -3.2% | viability [12] 81.6% | viability [13] 81.8% | inhibition [14] 1.63% | RAM network inhibition [15] 6.65%
87.1%: viability [6, 16]
94.9%: viability [6, 17]
89%: viability [1]

CC1(C)CC(=O)C=C(Nc2ccc(OCC(F)(F)C(F)F)cc2)C1
89.9%: viability [6, 16]
103%: viability [6, 17]
95%: viability [1]
inactive: Her2 level [2] 104% | viability [3] 95% | viability [4] 92.8% | viability [5] 103% | differential viability (reversal) ([6]; H69AR cells + 2 uM doxorubicin) 12.9% | inhibition [7] 0.38% | inhibition [8] -12.3% | growth inhibition [9] -3.99% | growth inhibition [10] 5.75% | viability increase [11] 1.17% | viability [12] 89.5% | viability [13] 90.2% | inhibition [14] -0.6% | RAM network inhibition [15] 3.07%

COc1ccc(OC)c(NC(=O)c2nnn(Cc3ccc(Br)cc3F)c2N)c1
inactive: Her2 level [2] 88% | viability [3] 80% | viability [4] 40.9% | viability [5] 75.7% | differential viability (reversal) ([6]; H69AR cells + 2 uM doxorubicin) 16.7% | inhibition [7] 1.07% | inhibition [8] -0.49% | growth inhibition [9] -0.51% | growth inhibition [10] -7.43% | viability increase [11] 0.57% | viability [12] 69.5% | viability [13] 66.1% | inhibition [14] 1.21% | RAM network inhibition [15] 4.25%
58.9%: viability [6, 16]
75.7%: viability [6, 17]
80%: viability [1]
